# Assay results reported in PubChem BioAssay AID504374 (National Center for Advancing Translational Sciences (NCATS), 2011).
# Screen size: about 1,500 compounds; about 100 (6.7%) were called active. Inconclusive results (about 7%) are left out. What follows is part of a selection rich in actives, with near analogues and random picks from the rest. Values without a mark were called inactive. The call rests on the fitted dose curve; in most records, active means well fitted inhibition curve with a large enough effect; inconclusive means small, poorly fitted or top-dose-only effect, or effect the other way; inactive means flat fitted curve, though single readings scatter.
# Molecular target: Runt-related transcription factor 1 (Homo sapiens) + Core-binding factor subunit beta (Homo sapiens) (UniProt Q01196+Q13951)
# Sequence (Q01196 whole entry, looked up): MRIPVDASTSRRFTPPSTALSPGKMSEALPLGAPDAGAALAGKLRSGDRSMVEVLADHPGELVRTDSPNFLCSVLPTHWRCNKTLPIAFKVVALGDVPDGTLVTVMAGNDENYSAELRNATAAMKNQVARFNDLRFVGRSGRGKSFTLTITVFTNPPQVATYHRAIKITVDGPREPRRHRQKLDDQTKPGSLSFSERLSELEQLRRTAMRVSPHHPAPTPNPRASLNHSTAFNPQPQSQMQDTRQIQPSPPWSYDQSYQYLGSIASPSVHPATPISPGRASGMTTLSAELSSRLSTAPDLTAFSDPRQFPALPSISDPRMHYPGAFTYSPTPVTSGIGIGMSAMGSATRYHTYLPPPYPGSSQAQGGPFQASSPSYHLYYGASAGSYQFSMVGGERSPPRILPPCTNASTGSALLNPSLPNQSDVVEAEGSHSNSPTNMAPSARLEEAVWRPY
# Sequence (Q13951 whole entry, looked up): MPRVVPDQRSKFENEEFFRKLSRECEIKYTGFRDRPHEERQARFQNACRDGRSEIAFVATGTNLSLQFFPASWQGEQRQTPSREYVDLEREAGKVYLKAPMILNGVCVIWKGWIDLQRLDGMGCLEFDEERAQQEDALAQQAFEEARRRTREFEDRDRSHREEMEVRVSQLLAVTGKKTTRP
# Test: qHTS Assay for Compounds Blocking the Interaction Between CBF-beta and RUNX1 for the Treatment of Acute Myeloid Leukemia: Hit Validation; further: nearly all actives have a fitted effect of over 60% in size
# Conditions: AlphaScreen CBFb-His/RUNX1-biotin binding; series mostly up to 59.8 µM; activity, negative = inhibition: at the top concentration
# Source text: NIH Chemical Genomics Center [NCGC]
# NIH Molecular Libraries Probe Production centers Network [MLPCN]
# Assay Submitter (PI): Paul Liu
# Core Binding Factor (CBF) abnormalities are associated with 20-25% of all acute myeloid leukemias (AML), of which 5-10% are further sub classified as acute myelomonocytic leukemia with eosinophilia, also known as M4Eo in the FAB classification scheme. This subtype of leukemia is usually associated with chromosome 16 inversion (p13:q22). Chromosome 16 inversion results in formation of the fusion oncogene CBFB-MYH11, which encodes the fusion protein CBF-beta-SMMHC.
# It has been hypothesized that the interference of CBF-beta and RUNX1 binding could have therapeutic implications for patients with CBF mediated leukemias. We developed a CBF-beta and RUNX1 binding assay in AlphaScreenTM format and optimized it for high throughput screening to search for inhibitors. The goal of this project is to screen MLPCN's compound collection (MLSMR) for identifying the inhibitors of the interaction between CBF-beta and RUNX1 proteins as research probes. If these probes work well in the animal models, the ultimate goal of this project is to development a new drug treatment for this disease.
# This assay can not be used to assess how apparent inhibitors interfere with protein binding, and whether inhibitors specifically bind to either protein. Disruption of this protein-protein interaction, through any mechanism, is the intended target activity.
# The present data set was run to confirm the activity of hits from the primary screen.
# NCGC Assay Protocol Summary:
# Step, Parameter, Description
# (1) Reagent, 3 uL CBFb-His/RUNX1-biotin mix incubated together for 20 minutes at room temperature (30 nM each)
# (2) Compound or control, 23 nL compound stock solution
# (3) Incubation, 15 minutes at Room temperature
# (4) Reagent, 1 uL 50 ng each of beads (Nickel beads and streptavidin beads)
# (5) Incubation, 90 minutes at Room temperature
# (6) Detection, Excitation=365 nm Emission=440 nm, Envision reader in AlphaScreenTM mode
# Keywords: MLSMR, MLPCN, NIH Roadmap, qHTS, NCGC, Core binding factor, CBF, CBF-beta, Acute myeloid leukemia
# On the % scale 0 is the no-effect control and ±100 the full control effect; potency means the concentration at half of the fitted maximal effect.
Compound,"activity, negative = inhibition [%]",Potency
CC(=O)Nc1ccc(S(=O)(=O)Nc2cc(-c3ccccc3)nn2C)cc1,0.969,–
Cc1cc(O)c(C=O)c2c1C(=O)Oc1c(COC(=O)/C=C/C(=O)O)c(O)c(C(=O)O)c(C)c1O2,–,11.2 µM (active)
O=C1C(CCC(O)c2ccc(F)cc2)C(c2ccc(O)cc2)N1c1ccc(F)cc1 (stereo not drawn),–,15.8 µM (active)
C=C(C)C(=O)Nc1cccnc1Oc1ccc(F)cc1,-1.27,–
NCC(=O)Nc1ccc(Cl)cc1C(=O)c1ccc[nH]1,–,3.55 µM (active)
Nc1nc(CCl)nc(Nc2ccc3ccccc3c2)n1,3.21,–
NC(=S)N/N=C/c1ncc(C(F)(F)F)cc1Cl,–,25.1 µM (active)
Cc1[nH]ncc1-c1ccccc1Cl,2.43,–
NNC(=O)c1ccc(COc2ccc([N+](=O)[O-])cc2)o1,-7.53,–
COc1ccc(Oc2ccc(-c3ccn[nH]3)cc2)cc1,-8.28,–
O=C1c2ccccc2C(=O)c2c(Nc3ccc(CCO)cc3)ccc(O)c21,–,0.794 µM (active)
CC(C)N(CCn1cnc2c([nH]c3ccccc32)c1=O)C(C)C,1.42,–
Cc1cc(NC(=O)c2c(-c3c(F)cccc3Cl)noc2C)no1,-7.12,–
O=c1oc2c(O)c(O)cc3c(=O)oc4c(O)c(O)cc1c4c23,–,0.158 µM (active)
CCCCNC(=O)NCCN1CCOCC1,0.241,–
Clc1ccc(-c2ccccc2)nn1,-1.75,–
O=C(Nc1ccc(Cl)cc1)Nc1ccc(C(=O)N2CCOCC2)cc1,-1.96,–
COc1ccc(/C(C#N)=C/c2ccccn2)cc1,9.94,–
Brc1ccc(C2Nc3cccc4cccc(c34)N2)o1,–,14.1 µM (active)
c1cnc2c(c1)ccc1cccnc12,–,1.12 µM (active)

Compound,"activity, negative = inhibition [%]",Potency
CCOC(=O)C1(C)C=C(Nc2cccc(OC)c2)C(=O)N1c1ccccc1 (stereo not drawn),-13,–
Cc1nnn(C23C[C@@H]4C[C@@H](CC(C(=O)N5CCN(c6ccccc6)CC5)(C4)C2)C3)n1,-5.35,–
Cn1c(-c2ccc3ccccc3n2)[n+](C)c2ccccc21,-16.8,–
Cc1nn2c(NCCOCCO)c3c(nc2c1-c1ccccc1)CCC3,-12.7,–
O=C(O)C1(c2ccccc2)CCN(S(=O)(=O)c2ccc(Cl)s2)CC1,-0.0237,–
O=C(O)c1cccnc1C(=O)O,–,14.1 µM (active)
COc1ccccc1NC(=O)Nc1sccc1-c1nc2ccccc2s1,-17.1,–
CC1CN(S(=O)(=O)c2cccc(C(F)(F)F)c2)CC(C)O1 (stereo not drawn),-0.629,–
CC(C)CC(=O)NC(=S)Nc1ccccc1N1CCCC1,-17.3,–
Cc1onc(-c2c(F)cccc2Cl)c1C(O)c1ccc(F)cc1 (stereo not drawn),7.39,–
CC(C)(C)S(=O)(=O)/C(C#N)=C/Nc1ccccn1,-2.32,–
CCOC(=O)c1nnn2c1nc(N1CCN(C)CC1)c1ccccc12,-4.29,–
O=C(/C=C/c1ccc(O)c(O)c1)c1ccccc1O,-28.7,–
CC(=O)C1C(=O)CC(c2ccc(Cl)cc2)CC1=O (stereo not drawn),-0.716,–
COc1ccc(NC(=O)c2cccs2)cn1,4.88,–
COC(=O)CNC(=O)CSc1ccccn1,6.43,–
O=C(O)C1=CC(=C(c2ccc(O)c(C(=O)O)c2)c2ccc(O)c(C(=O)O)c2)C=CC1=O,–,1.78 µM (active)
O=P(O)(O)c1cc(-c2ccccc2)oc1-c1ccccc1,0.0456,–
COC(=O)c1ccc(Cn2cc([N+](=O)[O-])cn2)cc1,-7.08,–
COc1ccc(C(=O)NC(=S)Nc2ccc(CN3CCOCC3)cc2)cc1,-11.1,–

Compound,"activity, negative = inhibition [%]",Potency
Cc1ccc(Cn2c(N/N=C/c3ccncc3)nc3c2c(=O)n(C)c(=O)n3C)cc1,-3.34,–
COc1ccc(CCN(C)CCC(=O)Nc2cccc(C)c2)cc1OC,-4.23,–
CCOC(=O)Cc1csc(NC(=O)Nc2cccc(OC)c2)n1,6.65,–
CCNC(=S)N1N=C2c3ccccc3CCC2C1c1ccc(F)cc1 (stereo not drawn),7.45,–
Cc1cccc(C(=O)N/C(=C\c2ccc(C)o2)C(=O)O)c1,-12.8,–
CN(C)C(=O)CSc1nnc(NC(=O)CCc2ccccc2)s1,5.1,–
CCOC(=O)/C(C#N)=C/Nc1ccsc1C(C)=O,0.205,–
NCCc1ccc(O)c(O)c1,-10.7,–
Nc1nc(-c2ccccc2)c(N=Nc2ccc(Cl)cc2)s1,–,13.7 µM (active)
CCOc1ccccc1/C=C(/C#N)C(N)=O,2.38,–
C=CCn1c(SCc2ccccc2Cl)nnc1-c1sc2nc(C)cc(C)c2c1N,10.9,–
Cc1onc(-c2ccccc2)c1C(=O)NC(=S)NNC(=O)c1ccco1,-9.63,–
CC(C)CC1C2C(=O)N(c3ccccc3)C(=O)C2ON1c1ccccc1 (stereo not drawn),0.251,–
CC(=O)NNC(=S)Nc1cccc(F)c1,-2.31,–
O=C(CN1CCN(C(c2ccccc2)c2ccccc2)CC1)N1N=CCC1c1ccccc1 (stereo not drawn),-5.94,–
NNC(=O)c1ccc(COCC(F)(F)C(F)F)cc1,-1.86,–
O=C(NC(=S)Nc1ccccc1N1CCCC1)c1ccco1,-2.74,–
Cc1ccc(C)c(N2CCN(c3ccncc3N)CC2)c1,-11.1,–
